{"source": "PubChem BioAssay AID463173", "about": "(ICCB-Longwood Screening Facility, Harvard Medical School, 2010)", "note": "In all, about 52,000 compounds went through this assay and about 1,700 (3.3%) were called active. Cut-off read from the data, not from the text of the source: active = survival mostly below about 52% (no sharp cut-off); inactive = mostly above about 56%. What follows is part of a selection rich in actives, with near analogues and random picks from the rest."}
{"test_system": "Wild type", "assay": "S. aureus survival, RN4220 and DeltatarO strains – OD600, teichoic acid synthesis inhibitors, primary screen (AID 463173)", "conditions": "S. aureus RN4220 wild type/DeltatarO growth, OD600, 18 h, active compounds read low, screened at 18.75 µg/mL (by protocol)"}
{"smiles": "Cc1cc(=O)c2cc(C(=O)Nc3ccc(F)cc3)ccc2[nH]1", "survival": "87% (inactive)"}
{"smiles": "COc1ccc(C(=O)/C=C/c2cn(CC(O)CN3CCc4ccccc43)c3ccccc23)cc1", "note": "(stereo unspecified)", "survival": "63% (inactive)"}
{"smiles": "CCOc1ccc(C(=O)NCCc2sc(-c3ccc(F)cc3)nc2C)cc1", "survival": "97% (inactive)"}
{"smiles": "O=C(CSc1nc(-c2ccc(F)cc2)cc(C(F)(F)F)n1)NCCc1ccccc1", "survival": "89% (inactive)"}
{"smiles": "Cc1ccc(Nc2c3c(nc4ccccc24)CCC3)cc1F", "survival": "2% (active)"}
{"smiles": "CCc1ccc(-n2nc(C)c3c(C(=O)Nc4cc(OC)cc(OC)c4)cc(C)nc32)cc1", "survival": "66% (inactive)"}
{"smiles": "COc1ccc(CCC(=O)NC2CC(=O)N(c3ccc(OC)cc3)C2)cc1", "note": "(stereo unspecified)", "survival": "79% (inactive)"}
{"smiles": "COC(=O)c1c(NC(=O)c2ccc(OC)cc2OC)sc2c1CCCCC2", "survival": "56% (inactive)"}
{"smiles": "CCOc1ccc(CNC(=O)CCC(=O)N2Cc3ccccc3Oc3ncccc32)cc1", "survival": "0% (active)"}
{"smiles": "CCCCNC(=O)c1cc(-c2ccc(OC)cc2)nc2n[nH]c(-c3cccc([N+](=O)[O-])c3)c12", "survival": "80% (inactive)"}
{"smiles": "Cc1cc(C)cc(OCC(=O)Nc2c(C(=O)c3ccccc3)oc3ccccc23)c1", "survival": "78% (inactive)"}
{"smiles": "COc1ccc(-c2onc(C)c2C)cc1S(=O)(=O)NCCc1ccccc1", "survival": "57% (inactive)"}
{"smiles": "CCOc1ccccc1NS(=O)(=O)c1ccc2c(c1)oc(=O)n2C", "survival": "82% (inactive)"}
{"smiles": "CN(C(=O)Cn1cc(S(=O)(=O)Cc2ccccc2Cl)c2ccccc21)c1ccccc1", "survival": "146% (inactive)"}
{"smiles": "COc1cc(Cn2c(=O)sc3ccccc32)ccc1OC(C)C", "survival": "41% (inactive)"}
{"smiles": "CCN(C(=O)Cn1c(C(=O)OC)cc2oc3ccccc3c21)c1cccc(C)c1", "survival": "24% (active)"}
{"smiles": "Cc1cc(C)cc(NC(=O)Cn2nnc(C(=O)NCCc3ccccc3)c2N)c1", "survival": "93% (inactive)"}
{"smiles": "Cc1cc(S(=O)(=O)N(C)CCc2ccccc2)ccc1-n1cnnn1", "survival": "99% (inactive)"}
{"smiles": "CCOC(=O)c1c(C)[nH]c(CCC(=O)Nc2ccc(C)c(F)c2)c1C", "survival": "70% (inactive)"}
{"smiles": "CCOC(=O)c1scc(-c2ccc(C)cc2)c1S(=O)(=O)Nc1cc(OC)ccc1OC", "survival": "76% (inactive)"}
{"smiles": "Cc1oc2ccc(O)c(CN(C)Cc3ccccc3)c2c1C(=O)Nc1ccccc1", "survival": "105% (inactive)"}
{"smiles": "O=S(=O)(c1ccccc1)c1nc(-c2ccccc2Cl)oc1N1CCCCCC1", "survival": "14% (active)"}
{"smiles": "CCCCCNC(=O)CCCCCn1c(=O)[nH]c2ccsc2c1=O", "survival": "62% (inactive)"}
{"smiles": "COc1ccccc1/C=C/c1nc2ccccc2n1C(C)C", "survival": "2% (active)"}
{"smiles": "CCc1ccc(NC(=O)N(Cc2c[nH]c3ccccc23)C2CCCCCC2)cc1", "survival": "127% (inactive)"}
{"smiles": "O=C(CSC1=Nc2ccccc2C2=NC(CC(=O)NC3CCCCC3)C(=O)N12)Nc1ccc(F)cc1", "note": "(stereo unspecified)", "survival": "71% (inactive)"}
{"smiles": "Cc1cc(OC(C)C(=O)Nc2c(C(=O)c3ccc(F)cc3)oc3ccccc23)ccc1Cl", "note": "(stereo unspecified)", "survival": "68% (inactive)"}
{"smiles": "CC(C)(C)C1CCc2c(sc(NC(=O)c3cccc(Cl)c3)c2C(N)=O)C1", "note": "(stereo unspecified)", "survival": "75% (inactive)"}
{"smiles": "Cc1ccc(OCCn2c(COc3ccc(Cl)cc3)nc3ccccc32)cc1", "survival": "74% (inactive)"}
{"smiles": "CSc1nc2sc3c(c2c(=O)n1-c1ccc(C)cc1)CCCC3", "survival": "51% (inactive)"}
{"smiles": "CC(=O)Nc1ccc(NC(=O)c2cc3c(=O)n(Cc4cccnc4)ccc3nc2C)cc1", "survival": "65% (inactive)"}
{"smiles": "O=c1c2ccccc2n(Cc2ccccc2Cl)c(=O)n1CCc1ccccc1", "survival": "15% (active)"}
{"smiles": "COc1cc2[nH]c(=O)n(CCCC(=O)N(C)Cc3ccccc3)c(=O)c2cc1OC", "survival": "68% (inactive)"}
{"smiles": "COC(=O)CCN(C(=O)C1CCN(S(=O)(=O)c2c(C)noc2/C=C/c2ccccc2F)CC1)c1ccccc1", "survival": "126% (inactive)"}
{"smiles": "CCN1CCN(C(c2ccccc2F)c2c(O)cc(C)n(CCOC)c2=O)CC1", "note": "(stereo unspecified)", "survival": "45% (inactive)"}
{"smiles": "Cn1cnnc1SC1CCCCC1NS(=O)(=O)c1ccc(Cl)cc1", "note": "(stereo unspecified)", "survival": "103% (inactive)"}
{"smiles": "COc1ccc(Cl)cc1NCc1nnc2n1CCCCC2", "survival": "0% (active)"}
{"smiles": "O=C(CCCCn1c(=O)c2ccccc2n(Cc2ccccc2Cl)c1=O)NCCc1ccccc1", "survival": "132% (inactive)"}
{"smiles": "Cc1ccc(Cn2c(CN3CCC(C(=O)O)CC3)cc3ccccc32)cc1", "survival": "82% (inactive)"}
{"smiles": "Cc1ccc(Nc2cc(-c3ccccc3)nc(C)n2)cc1", "survival": "37% (inactive)"}
{"smiles": "Cc1nn2c(C)c(C(=O)NCc3cccc(Br)c3)cnc2c1-c1ccccc1", "survival": "53% (inactive)"}
{"smiles": "CC(C(=O)Nc1ccc(F)c(Cl)c1)N1Cc2ccccc2C1=O", "note": "(stereo unspecified)", "survival": "0% (active)"}
{"smiles": "COc1ccc2cc3cc(C(=O)NCc4ccccc4OC)oc3nc2c1", "survival": "80% (inactive)"}
{"smiles": "Cc1ccc(-c2nnc(SCC(=O)N3CCCc4ccccc43)o2)cc1", "survival": "65% (inactive)"}
{"smiles": "CCCCn1cnc2cc(NCc3ccc(OCC)cc3)ccc21", "survival": "4% (active)"}
{"smiles": "O=C(CSc1nc(-c2ccc(F)cc2)cc(C(F)(F)F)n1)NCc1ccccc1", "survival": "84% (inactive)"}
